ALDH1A1 block = qHTS Assay for Inhibitors of Aldehyde Dehydrogenase 1 (ALDH1A1) | Purified ALDH1A1, NADH fluorescence, propionaldehyde substrate | Potency, µM (doses to about 75.3 µM), inactives show at the top dose activity, negative = inhibition, actives largely listed as inhibitors | actives 7.3% (n = 220,000);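 note: plate controls were no enzyme wells and a reference inhibitor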
HTT ATP protect = qHTS Multiplex Assay to Identify Dual Action Probes in a Cell Model of Huntington: Cytoprotection (ATP); PC12 HTT-Q103 induced, cytoprotection, ATP luminescence, 40 h; Potency, µM (top dose mostly 56.4 µM), for inactives: cytoprotection (ATP increase), most hits filed as activators; actives 0.14% (n = 230,000); AID 1471, 2008; active = well fitted curve in the direction sought with a large enough effect; inconclusive = small, poorly fitted or top-dose-only effect, or another doubt; inactive = no such curve, though single readings can be large; an effect the other way counts as inactive or inconclusive; note: % of control where 0% means no effect; nearly all actives have a fitted effect of over 45% in size
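ATP quantification (ATPlite) reports survival of PC12 cells in which tebufenozide, 100 nM final, switches on Htt exon 1 with 103 glutamines linked to GFP; compounds are titrated.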
HPGD inh = qHTS Assay for Inhibitors of HPGD (15-Hydroxyprostaglandin Dehydrogenase); purified HPGD, NADH fluorescence kinetic, PGE2 substrate; 15-hydroxyprostaglandin dehydrogenase [NAD(+)] (Homo sapiens), P15428; Potency, µM, for the others: at the top dose activity change, negative = inhibition, hits mostly inhibitors; actives 4.3% (n = 150,000); note: % is set by controls: 0 for no effect and ±100 for the full control effect
Target sequence (P15428 whole entry, looked up): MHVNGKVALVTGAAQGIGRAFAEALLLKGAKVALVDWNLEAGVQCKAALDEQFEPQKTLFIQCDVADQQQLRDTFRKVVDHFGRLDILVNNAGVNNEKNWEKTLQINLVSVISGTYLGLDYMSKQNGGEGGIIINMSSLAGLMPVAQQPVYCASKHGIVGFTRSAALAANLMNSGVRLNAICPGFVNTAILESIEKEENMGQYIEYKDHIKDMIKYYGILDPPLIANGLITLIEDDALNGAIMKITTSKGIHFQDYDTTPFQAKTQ
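NADH formation kinetics: reaction with 30 uM PGE2 and 1 mM NAD+ (final), 20 nM enzyme, Tris-HCl pH 8 with Tween 20, after 15 min compound preincubation at room temperature. Fluorescence change, last versus first of five reads.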
Lamin A splicing = qHTS Assay for Modulators of Lamin A Splicing. actives 0.01% (n = 200,000). AID 1487, 2009. HeLa LMNA splicing GFP/RFP minigene ratio, 48 h. Potency, µM (series often up to 46.1 µM), inactives show at the top dose ratio change, negative = inhibition, hits mostly inhibitors; active = well fitted inhibition curve with a large enough effect in the signal ratio, with a control signal flat, not every such curve was filed as active; inconclusive = small, poorly fitted or top-dose-only effect, or effect the other way, or a change in a side signal; the % refers to the signal ratio; note: % is set by controls: 0 for no effect and ±100 for the full control effect
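Read-out is the ratio of GFP to DsRed2 object intensity, acquired by 488 nm laser-scanning cytometry on HeLa lamin A-EGFP minigene reporter cells. Compound incubation 48 hrs at 37 °C in Opti-MEM with 2% FBS; DMSO 0.5% final.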
HttQ103 aggreg = qHTS Multiplex Assay to Identify Dual Action Probes in a Cell Model of Huntington: Aggregate Formation (GFP); PC12 HttQ103-GFP aggregates, Acumen cytometry, 40 h; Potency, µM (series often up to 46.1 µM), inactives show at the highest dose activity change, negative = inhibition, hits mostly inhibitors; actives 1.1% (n = 220,000); active = well fitted curve in the direction sought with a large enough effect; inconclusive = small, poorly fitted or top-dose-only effect, or another doubt; inactive = no such curve, though single readings can be large; an effect the other way counts as inactive or inconclusive; note: % is set by controls: 0 for no effect and ±100 for the full control effect; nearly all actives have a fitted effect of over 60% in size
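Huntingtin Q103 exon 1–GFP aggregates in induced PC12 cells (100 nM tebufenozide) were quantified by cytometry from lysates, with compounds dosed in titration.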
* = called active by the depositor; ? = inconclusive; . = no result given; ! = not active in a repeat; [ ] = another dose, or the depositor's remark. Compounds with a hit are over-represented: about 8.8% of the library has one in this group of screens. Unless noted, calls come from the whole dose curve; as a rule, active = well fitted inhibition curve with a large enough effect (not every such curve was filed as active); inconclusive = small, poorly fitted or top-dose-only effect, or another doubt; inactive = no such curve, though single readings can be large or run the other way. Potency is the fitted concentration of half-maximal effect.

SMILES	ALDH1A1 block	HTT ATP protect	HPGD inh	Lamin A splicing	HttQ103 aggreg
CCC(=Nc1cc(OC)ccc1OC)c1c(O)[nH]c(=O)[nH]c1=O	?	-4%	25µM*	?	-5%
N#CS.N=C=S.N=C=S.[Cu].[NH2-].[NH2-].[NH2-].[NH2-].c1ccc2ncccc2c1	3.5µM*	-9%[10 µM]	-3%	.	.
Oc1c(Cl)c(Cl)cc(Cl)c1Cl	-9%	8%	?	.	.
CCN1C(=O)C(=Cc2ccc(C)s2)C(=O)N(CC)C1=S	7.1µM*	.	8.9µM*	?	-10%
COC(=O)[C@@H]1C[C@@H]1[C@@H](NP(=O)(c1ccccc1)c1ccccc1)c1ccccc1	.	-40%	.	.	.
Cc1cc(/C=C2\C(=O)NC(=S)N(C)C2=O)c(C)n1C1CCCCC1	-8%	-1%[10 µM]	-1%	-8%	12%
COc1ccc2c(c1)[C@]13CCCC[C@@H]1[C@H](C2)NCC3	.	27%[1.9 µM]	.	.	.
BrC(Br)Br	1%	-7%	-2%	.	.
CC1CCCN(C(=O)c2ccc(N3CC4CC(C3)c3cccc(=O)n3C4)c([N+](=O)[O-])c2)C1 (configuration not stated)	7.9µM*	7%[10 µM]	18µM*	-15%	-16%
CC(C)(C)OOC(C)(C)C	-4%	-2%	-7%	.	.
COc1ccc(OP(=O)(Nc2ccccc2)Nc2ccccc2)cc1	4%	7%	14µM*	-7%	4%
CCCN1CCC[C@H](c2cccc(C#N)c2)C1	.	2%[1.9 µM]	.	.	.
Cc1cc(C=C2C(=O)NC(=O)NC2=O)c(C)n1-c1ccc2c(c1)OCO2	?	40%[10 µM]	-10%	-11%	-10%
CN(C)c1ccc(N=Nc2ccccc2)cc1	?	-107%	-11%	.	.
Cc1cc(OC(=O)CCCNC(=O)OC(C)(C)C)c2c3c(c(=O)oc2c1)CCC3	?	-13%	-12%	14%	-13%
Oc1ccc(/C=N/NP(=S)(c2ccccc2)c2ccccc2)cc1	20µM*	13%	32µM*	-4%	-18%
O=C(c1ccncc1)N1CCC[C@@]2(CCN(Cc3nccs3)C2)C1	4%	?	-17%	.	.
c1ccc(Nc2ccc3ccccc3c2)cc1	?	-17%	?	.	.
CCOC(=O)c1c(-n2c(C)cc(C=C3C(=O)NC(=O)NC3=O)c2C)sc2c1CCCC2	-2%	-39%	-17%	?	?
C=C(C)[C@@H]1CN[C@H](C(=O)O)[C@H]1CC(=O)O	.	-20%[1.9 µM]	.	.	.
N#CC(c1ccc(Cl)nn1)c1c(F)cccc1Cl (configuration not stated)	14µM*	-4%[10 µM]	.	.	-3%
O=S1(=O)N(CCN2CC=C(c3c[nH]c4cc(F)ccc34)CC2)c2cccc3c2N1CCC3	25µM*	3%[1.9 µM]	-20%	?	.
Oc1cc[c]([Hg][Cl])cc1	.	-99%	.	.	2.5µM*
COc1cc(O)c(C(=O)c2ccccc2)cc1S(=O)(=O)O	13µM*	?	-1%	?	5%
COc1cc(/C=C2\C(=O)NC(=O)N(CCc3ccc(F)cc3)C2=O)ccc1O	13µM*	6%[10 µM]	13µM*	0%	9%
SMILES	ALDH1A1 block	HTT ATP protect	HPGD inh	Lamin A splicing	HttQ103 aggreg
Cc1ccc(-c2nn(C)c(=O)c3ccccc23)cc1CNC(=O)/C=C/c1ccccc1	22µM*	-68%	?	?	?
CCS(=O)(=O)N1N=C(c2cccc(NS(C)(=O)=O)c2)CC1c1ccccc1 (configuration not stated)	13µM*	7%	.	?	-6%
O=c1[nH]c(=O)n(CCC2=CCCCC2)c(O)c1C=NCCN1CCNCC1	14µM*	12%[0.074 µM]	-5%	12%	3%
COc1ccc(O)c(CN2CCCC(C(=O)c3sccc3C)C2)c1 (configuration not stated)	13µM*	21%[10 µM]	.	-27%[46 µM]	27%[9.22 µM]
Cc1cc(C=C2C(=O)NC(=S)NC2=O)c(C)n1-c1ccc2c(c1)OCO2	2.8µM*	16%[10 µM]	8.9µM*	?	-2%
COc1ccc(CN2C(=O)NC(=O)/C(=C/c3ccoc3)C2=O)cc1	.	-20%[10 µM]	.	.	-16%[9.22 µM]
CCN(CCNc1ccc([N+](=O)[O-])c2cccnc12)S(=O)(=O)c1ccccc1	-7%	?	.	-24%	4%
O=C(c1ccc(Cl)cc1)C1CCCN(Cc2cccc3cnccc23)C1 (configuration not stated)	1%	-25%	.	.	20µM*
CSc1nc(N)c(N=Nc2ccc([As](=O)(O)O)cc2)c(=O)[nH]1	8.9µM*	1%[10 µM]	.	.	-14%[9.22 µM]
C[C@H](Br)CN(C[C@H](C)Br)c1ccc2c(c1)Cc1ccccc1-2	-8%[13.5 µM]	5%[10 µM]	-17%	.	.
CC[C@H]1CN2CC[C@@H]1C[C@@H]2[C@H](O)c1ccnc2ccccc12	.	-9%	.	.	.
CCCCC/C=C\C/C=C\C/C=C\C/C=C\CCCC(=O)N[C@H](C)CO	7.1µM*!	?	-1%	.	.
COc1ccc(C[C@@H]2NC[C@H](O)[C@H]2OC(C)=O)cc1	.	-75%	.	.	.
CC(C)[N+](=O)[O-]	0%	-16%	-25%	.	.
COc1cc2occc2c2oc(=O)ccc12	-11%	-46%	-16%	-10%	28%
CCc1ccc(CCN2CCCCC2)nc1	-4%[13.5 µM]	10%[10 µM]	-6%	.	.
O=C(c1cccc(Cl)c1)C1CCCN(Cc2cccc3cnccc23)C1 (configuration not stated)	6%	21%[10 µM]	.	.	0%[9.22 µM]
N#CCN1CCN(c2ccc(C(F)(F)F)cc2)CC1	12%	.	-3%	-2%	2%
Cc1cccc(N)c1C	-5%	4%	-11%	.	.
CC(=O)c1ccc(OC(C)C)c(Cc2c(O)[nH]c(=S)[nH]c2=O)c1	18µM*	-2%[10 µM]	.	.	13%[9.22 µM]
O=C(CN1CCCCC1)c1cccc(Br)c1	1.4µM*	-7%[10 µM]	-2%	-8%	1%
Cn1c(O)c(/C=C/C=Nc2ccccc2)c(=O)n(C)c1=S	13µM*	4%[10 µM]	.	-17%	-26%
CCOCN(C(=O)CCl)c1c(C)cccc1CC	32µM*!	13%	-5%	-5%	.
